Drawing on PubChem BioAssay (NCATS), this text covers activity change, negative = inhibition for 40 compounds.

Results filed as inconclusive are left out. Unmarked numbers belong to inactive results. Active and inactive are the calls of the source. Calls come from the whole dose curve; as a rule, active = well fitted curve in either direction with a large enough effect (not every such curve was filed as active); inconclusive = small, poorly fitted or top-dose-only effect, or another doubt; inactive = flat fitted curve, though single readings scatter.
% is set by controls: 0 for no effect and ±100 for the full control effect.

A short description of one assay: AP1 Signaling Pathway (AID 357).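 Note: ME-180 reporter cells stimulated with EGF at its EC50 level.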 As to conditions: ME-180 (cervical carcinoma) AP-1-bla reporter, EGF-induced, beta-lactamase ratio, 5 h; at 17.2 µM (top of the series) unless noted. The essentials: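 A ratiometric CCF4 readout (405 nm excitation; 460 and 530 nm emission) quantified AP-1-driven beta-lactamase in ME-180 cells after 5 h with compound and EC50 EGF; AC50 values were derived for activators and inhibitors.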
As to `Cc1cccc(-n2ncc3c(NCCN4CCOCC4)ncnc32)c1`, the activity change, negative = inhibition is 1.48%.

`CCN(CC)CCN1C(=O)C(=O)/C(=C(/O)c2ccc(OC(C)C)cc2)C1c1ccncc1` (stereo not given): the activity change, negative = inhibition was -12%.

With `Cc1cc(C)n(-c2nnc(C)n2/N=C/c2ccco2)n1`, the activity change, negative = inhibition was 4.26%.

On to `CCn1c(SCC(=O)NC2CCCCC2C)nnc1-c1ccc(OC)cc1` (stereo not given), for which the activity change, negative = inhibition was -8.83%.

On to `CCOP(=O)(c1ccccc1)c1nc(-c2ccc(F)cc2)oc1N1CCCCC1` (stereo not given), for which the activity change, negative = inhibition is -11.9%.

For the compound `Cc1nc2c(o1)CCc1ccccc1C2O` (stereo not given), the activity change, negative = inhibition is 8.51%.

Turning to `CC1N(O)C(c2ccc(Cl)cc2Cl)N(O)C1(C)C` (stereo not given), the activity change, negative = inhibition was -0.0716%.

Take `COc1ccc(C2/C(=C(/O)c3cnn(-c4ccccc4)c3C)C(=O)C(=O)N2CCN(C)C)cc1OC` (stereo not given): the activity change, negative = inhibition was -0.291%.

As for `COc1ccc(OC)c(C2/C(=C(/O)c3cnn(-c4ccccc4)c3C)C(=O)C(=O)N2CCN(C)C)c1` (stereo not given), the activity change, negative = inhibition is 0.346%.

In the case of `CSc1nc(C)cc(OCCNS(=O)(=O)c2cc(C)ccc2C)n1`, the activity change, negative = inhibition was -11.3%.

As to `CN1CCN(CCCCOc2ccc(F)cc2)CC1`, the activity change, negative = inhibition was 10.9%.

Regarding `COc1cccc(N2CCN(C3CC(=O)N(c4cccc(Cl)c4)C3=O)CC2)c1` (stereo not given), the activity change, negative = inhibition was -3.08%.

Regarding `C=CCOc1nc2c(c(=O)n(Cc3ccc(Cl)c(Cl)c3)c(=O)n2C)n1C`, the activity change, negative = inhibition was -3.25%.

Regarding `COC(=O)CNC(=O)c1c(C)cc(=O)oc1C`, the activity change, negative = inhibition was 21.5%.

Regarding `COc1ccc(-c2onc(C)c2-c2ccccc2)c(O)c1`, the activity change, negative = inhibition was -16.7%.

On to `Cc1nnc(N2CCOCC2)c2ccccc12`, for which the activity change, negative = inhibition was 5.51%.

In the case of `CCOc1cccc(C2C(C#N)=C(N)Oc3cc(C)oc(=O)c32)c1OCC` (stereo not given), the activity change, negative = inhibition is -17.6%.

For `O=C1C2ON(c3ccccc3)C(c3ccncc3)C2C(=O)N1c1ccccc1` (stereo not given), the activity change, negative = inhibition was -0.837%.

With `COc1ccccc1-c1nnc2sc(COc3ccccc3)nn12`, the activity change, negative = inhibition was -9.17%.

Turning to `CCCCOC(=O)c1ccc(NC(=O)CSc2nncn2C)cc1`, the activity change, negative = inhibition was 6.24%.

Regarding `O=C(Nc1ncn[nH]1)c1c(Cl)ccc(Cl)c1Cl`, the activity change, negative = inhibition is 13.1%.

For the compound `Cn1c(Cn2cnc3ccccc32)nc2ccccc21`, the activity change, negative = inhibition was -1.15%.

On to `Nc1nnnn1N=C1CCCCC1`, for which the activity change, negative = inhibition was -7.36%.

In the case of `Cc1cc2c(c(=O)n1Cc1cccnc1)C(c1ccccc1)C(C#N)=C(N)O2` (stereo not given), the activity change, negative = inhibition is -14.1%.

As for `Cc1ccc2cc(CN(C(=O)c3ccco3)c3ccccc3)c(=O)[nH]c2c1`, the activity change, negative = inhibition is -24.5%.

Regarding `COc1ccccc1-n1c(=O)c2c3c(sc2n2c(SC)nnc12)CCC3`, the activity change, negative = inhibition was 6.29%.

For `CC(=O)OCC(=O)[C@H]1CC[C@H]2[C@@H]3CC=C4C[C@@H](O)CC[C@]4(C)[C@H]3CC[C@]12C`, the activity change, negative = inhibition is 12.9%.

On to `COc1cccc(N2CCN(c3ncnc4c3[nH]c3ccc(F)cc34)CC2C)c1` (stereo not given), for which the activity change, negative = inhibition is -121% (active).

Regarding `CC(C)Oc1ccc(Cc2c(O)nc(NCCCN(C)C)[nH]c2=O)cc1`, the activity change, negative = inhibition was 9.78%.

On to `O=C1NC2c3ccccc3C(=O)N2c2c1cnn2-c1ccccc1` (stereo not given), for which the activity change, negative = inhibition was -6.7%.

Regarding `CC(=O)C1=C(O)C(=O)N(c2cccc(C(=O)O)c2)C1c1ccc(F)cc1` (stereo not given), the activity change, negative = inhibition is 15.1%.

Take `O=C1CCc2nc3ccccc3c(=O)n2N1`: the activity change, negative = inhibition was -6.16%.

As to `CN1C(=O)NC(c2ccccc2)C2=C1CN(Cc1ccccc1)C2=O` (stereo not given), the activity change, negative = inhibition is -1.08%.

For the compound `CC1(C)Cc2c(C#N)c(SCc3nc4ccccc4[nH]3)nc(N3CCOCC3)c2CO1`, the activity change, negative = inhibition was -22.7%.

`CCC(=O)Nc1nc2ccccc2n1CCN(C)C`: the activity change, negative = inhibition was 3.29%.

Take `CCC(NC(=O)Nc1nccs1)(C(F)(F)F)C(F)(F)F`: the activity change, negative = inhibition is -2.44%.

For the compound `CN(C1CCS(=O)(=O)C1)S(=O)(=O)c1cccc2nsnc12` (stereo not given), the activity change, negative = inhibition is -3.76%.

Regarding `CCOCCn1c(SC)nc2c1c(=O)[nH]c(=O)n2C`, the activity change, negative = inhibition is 11%.

Turning to `O=C(C1CC1(c1ccccc1)c1ccccc1)N1CCOCC1` (stereo not given), the activity change, negative = inhibition is -9.16%.

In the case of `CCOC(=O)CSc1nc(N2CCOCC2)c2c(c1C#N)CC(C)(C)N(C)C2`, the activity change, negative = inhibition is -8.24%.

A short description of another assay: NFAT Signaling Pathway (AID 444).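 Note: carbachol stimulus at about its EC50 of 1 µM final.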 Particulars: Jurkat NFAT-bla M1, carbachol, beta-lactamase ratio, 5 h; at 17.2 µM (top of the series) unless noted. The method in brief: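 Jurkat cells carrying an NFAT-driven β-lactamase reporter and co-transfected muscarinic M1 receptor were treated with compound plus carbachol (1 uM final, an EC50 level) for 5 h at 37 °C. CCF4 loading followed for 1 h at RT; 460/530 nm ratio gave %activity.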
With `Cc1cccc(-n2ncc3c(NCCN4CCOCC4)ncnc32)c1`, the activity change, negative = inhibition is 8.91%.

As to `CCN(CC)CCN1C(=O)C(=O)/C(=C(/O)c2ccc(OC(C)C)cc2)C1c1ccncc1` (stereo not given), the activity change, negative = inhibition was 0.331%.

In the case of `Cc1cc(C)n(-c2nnc(C)n2/N=C/c2ccco2)n1`, the activity change, negative = inhibition was -7.08%.

As for `CCn1c(SCC(=O)NC2CCCCC2C)nnc1-c1ccc(OC)cc1` (stereo not given), the activity change, negative = inhibition was 19.9%.

For `CCOP(=O)(c1ccccc1)c1nc(-c2ccc(F)cc2)oc1N1CCCCC1` (stereo not given), the activity change, negative = inhibition is 3.09%.

For `Cc1nc2c(o1)CCc1ccccc1C2O` (stereo not given), the activity change, negative = inhibition was 3.41%.

For the compound `CC1N(O)C(c2ccc(Cl)cc2Cl)N(O)C1(C)C` (stereo not given), the activity change, negative = inhibition was -14.6%.

Regarding `COc1ccc(C2/C(=C(/O)c3cnn(-c4ccccc4)c3C)C(=O)C(=O)N2CCN(C)C)cc1OC` (stereo not given), the activity change, negative = inhibition is 18.7%.

Regarding `COc1ccc(OC)c(C2/C(=C(/O)c3cnn(-c4ccccc4)c3C)C(=O)C(=O)N2CCN(C)C)c1` (stereo not given), the activity change, negative = inhibition was 4.77%.

`CSc1nc(C)cc(OCCNS(=O)(=O)c2cc(C)ccc2C)n1`: the activity change, negative = inhibition was -2.9%.

Turning to `CN1CCN(CCCCOc2ccc(F)cc2)CC1`, the activity change, negative = inhibition is -9.28%.

As for `COc1cccc(N2CCN(C3CC(=O)N(c4cccc(Cl)c4)C3=O)CC2)c1` (stereo not given), the activity change, negative = inhibition is 12.6%.

As to `C=CCOc1nc2c(c(=O)n(Cc3ccc(Cl)c(Cl)c3)c(=O)n2C)n1C`, the activity change, negative = inhibition was -2.4%.

As to `COC(=O)CNC(=O)c1c(C)cc(=O)oc1C`, the activity change, negative = inhibition is 13.6%.

Regarding `COc1ccc(-c2onc(C)c2-c2ccccc2)c(O)c1`, the activity change, negative = inhibition is 9.81%.

For `Cc1nnc(N2CCOCC2)c2ccccc12`, the activity change, negative = inhibition is 6.76%.

Regarding `CCOc1cccc(C2C(C#N)=C(N)Oc3cc(C)oc(=O)c32)c1OCC` (stereo not given), the activity change, negative = inhibition is 9.73%.

Take `O=C1C2ON(c3ccccc3)C(c3ccncc3)C2C(=O)N1c1ccccc1` (stereo not given): the activity change, negative = inhibition is 3.71%.

For `COc1ccccc1-c1nnc2sc(COc3ccccc3)nn12`, the activity change, negative = inhibition was 13.4%.

On to `CCCCOC(=O)c1ccc(NC(=O)CSc2nncn2C)cc1`, for which the activity change, negative = inhibition is 4.69%.

With `O=C(Nc1ncn[nH]1)c1c(Cl)ccc(Cl)c1Cl`, the activity change, negative = inhibition was 1.62%.

With `Cn1c(Cn2cnc3ccccc32)nc2ccccc21`, the activity change, negative = inhibition is 3.95%.

Regarding `Nc1nnnn1N=C1CCCCC1`, the activity change, negative = inhibition was 0.933%.

For `Cc1cc2c(c(=O)n1Cc1cccnc1)C(c1ccccc1)C(C#N)=C(N)O2` (stereo not given), the activity change, negative = inhibition is 3.75%.

With `Cc1ccc2cc(CN(C(=O)c3ccco3)c3ccccc3)c(=O)[nH]c2c1`, the activity change, negative = inhibition was 2.15%.

With `COc1ccccc1-n1c(=O)c2c3c(sc2n2c(SC)nnc12)CCC3`, the activity change, negative = inhibition is -21.2%.

Turning to `CC(=O)OCC(=O)[C@H]1CC[C@H]2[C@@H]3CC=C4C[C@@H](O)CC[C@]4(C)[C@H]3CC[C@]12C`, the activity change, negative = inhibition was 4.8%.

Regarding `COc1cccc(N2CCN(c3ncnc4c3[nH]c3ccc(F)cc34)CC2C)c1` (stereo not given), the activity change, negative = inhibition was -137% (active).

`CC(C)Oc1ccc(Cc2c(O)nc(NCCCN(C)C)[nH]c2=O)cc1`: the activity change, negative = inhibition is 3.21%.

Take `O=C1NC2c3ccccc3C(=O)N2c2c1cnn2-c1ccccc1` (stereo not given): the activity change, negative = inhibition is -1.9%.

In the case of `CC(=O)C1=C(O)C(=O)N(c2cccc(C(=O)O)c2)C1c1ccc(F)cc1` (stereo not given), the activity change, negative = inhibition was 2.04%.

In the case of `O=C1CCc2nc3ccccc3c(=O)n2N1`, the activity change, negative = inhibition is 22.2%.

For `CN1C(=O)NC(c2ccccc2)C2=C1CN(Cc1ccccc1)C2=O` (stereo not given), the activity change, negative = inhibition is 1.92%.

Take `CC1(C)Cc2c(C#N)c(SCc3nc4ccccc4[nH]3)nc(N3CCOCC3)c2CO1`: the activity change, negative = inhibition is 8.62%.

On to `CCC(=O)Nc1nc2ccccc2n1CCN(C)C`, for which the activity change, negative = inhibition is -7.56%.

Take `CCC(NC(=O)Nc1nccs1)(C(F)(F)F)C(F)(F)F`: the activity change, negative = inhibition is -12.7%.

For `CN(C1CCS(=O)(=O)C1)S(=O)(=O)c1cccc2nsnc12` (stereo not given), the activity change, negative = inhibition is 18.9%.

Turning to `CCOCCn1c(SC)nc2c1c(=O)[nH]c(=O)n2C`, the activity change, negative = inhibition is -1.92%.

As for `O=C(C1CC1(c1ccccc1)c1ccccc1)N1CCOCC1` (stereo not given), the activity change, negative = inhibition is 10.4%.

In the case of `CCOC(=O)CSc1nc(N2CCOCC2)c2c(c1C#N)CC(C)(C)N(C)C2`, the activity change, negative = inhibition was -17.7%.
